Screen size: about 13,000 compounds; about 3,200 (25%) showed an effect of 50% or more. This is one part of the list.
Each compound was assayed on P. falciparum stage V gametocytes. Conditions: 48 h, 5 µM; inhibitor.
Design: BacTiter-Glo ATP luminescence viability of purified stage V gametocytes in 384-well plates, per cent inhibition versus DMSO

SMILES | % Inhibition
COc1ccc2ncc(F)c(CCN3CCC4(CC3)COC(c3cc5c(cn3)OCCO5)=N4)c2n1 [TCMDC-135741] | 93.18%
CN(C)c1ccc(C(c2ccc(N(C)C)cc2)c2cc([N+](=O)[O-])ccc2Cl)cc1 [TCMDC-124088] | -4.747%
Cc1cccc(C)c1CNc1ccnc2ccccc12 [TCMDC-132169] | -38.56%
Fc1cccc(COc2ccc(Nc3ncnc4sc(C#Cc5ncc[nH]5)cc34)cc2Cl)c1 [TCMDC-135407] | -1.353%
O=S(=O)(Nc1ccc(CCN2CCC(N3CCCCC3)CC2)cc1)c1cccc2cccnc12 [TCMDC-134081] | 43.01%
COc1cccc(Nc2nc(Nc3cccc(C#N)c3)cc(-c3ccncc3)n2)c1 [TCMDC-133447] | 6.387%
Cc1cc(O)cc2c(C3CCN(CC4CCN(C(=O)/C=C/c5ccc(Cl)c(Cl)c5)CC4)CC3)c[nH]c12 [TCMDC-140065] | -70.17%
Cc1cc(N[C@@H](Cc2ccccc2)C(=O)NC2CCCC2)nc(NCCOc2ccccc2)n1 [TCMDC-134755] | 31.62%
COc1cc(Cc2cnc(N)nc2N)c2ccsc2c1OC [TCMDC-137762] | -4.679%
CC(C)c1ccc(S(=O)(=O)Nc2cccc(CCN3CCC(N4CCCCC4)CC3)c2)cc1 [TCMDC-134075] | 76.83%
COc1cccc(Nc2nc(N)c3ccccc3n2)c1.Cl [TCMDC-123746] | 24.77%
COc1ccc(CN2CCC2=O)c(OC)c1 [TCMDC-132118] | 45.15%
CC1(C)CN(CCC2CCC(NC(=O)/C=C/c3ccccc3F)CC2)Cc2ccc(C#N)cc21 (centres unmarked) [TCMDC-139501] | 15.62%
CN(C)Cc1ccc(-c2cc3ncnc(Nc4ccc(OCc5cccc(F)c5)c(Cl)c4)c3s2)[nH]1 [TCMDC-135507] | 40.2%
CCN(CC)CCN(Cc1ccc(-c2ccc(C(F)(F)F)cc2)cc1)C(=O)Cn1c(CCc2ccc(F)c(F)c2)cc(=O)c2ccccc21 [TCMDC-141026] | 39.3%
Cc1cccc2nc(-c3ccc(-c4ccc(NC(=O)NC5CC5c5ccccc5)cc4)cc3)[nH]c12 (centres unmarked) [TCMDC-133255] | -29.85%
Cc1noc(C)c1-c1ccc2c(Nc3ccc([N+](=O)[O-])cc3)c(C(N)=O)cnc2c1.Cl [TCMDC-136009] | -6.074%
Cc1cccc(C=NNc2cc(C)nc3ccc(F)cc23)n1 [TCMDC-142019] | -41.63%
O=C(O)C(F)(F)F.O=C1CCCN1CCCNCc1cccc(-c2cccc(-c3nc4cc(C(F)(F)F)ccc4[nH]3)c2)c1 [TCMDC-132754] | -20.15%
c1ccc(Oc2cccc(Nc3ccnc4ccccc34)c2)cc1 [TCMDC-137251] | 14.27%
O=C(Nc1ccc(OC2CCN(Cc3ccco3)CC2)c(Cl)c1)c1ccc2ncccc2c1 [TCMDC-133984] | 86.08%
Nc1nccc2ccc(-c3ccc4nccn4c3)cc12 [TCMDC-133425] | 49.74%

SMILES | % Inhibition
CCN1CCC(N(Cc2ccc(-c3ccc(C(F)(F)F)cc3)cc2)C(=O)Cn2c(CCc3cccc(F)c3F)cc(=O)c3ccccc32)C1 (centres unmarked) [TCMDC-141300] | 90.33%
O=C(/C=C/c1ccc([N+](=O)[O-])cc1)N1CCC(NS(=O)(=O)c2ccc(Br)cc2)CC1 [TCMDC-139442] | 11.64%
Cc1cc(-c2cccc(CNC3CCCC3)c2)ccc1S(=O)(=O)NCCN1CCCC1 [TCMDC-132279] | 103.9%
CCN1CCC(N(Cc2ccc(-c3ccc(C(F)(F)F)cc3)cc2)C(=O)Cn2c(CCc3cccc(F)c3F)cc(=O)c3ccccc32)CC1 [TCMDC-141119] | 110.1%
COc1ccccc1CCN1CCC(CN(C)Cc2ccc(O)c(Cl)c2)CC1 [TCMDC-124611] | 14.29%
COc1cc(F)c2nccc([C@@H](O)CN3CCC(NCc4ccc5c(n4)NC(=O)CS5)C(F)C3)c2c1 (stereo partly drawn) [TCMDC-141805] | -13.4%
NC(N)=Nc1nc(-c2cccc(NC(=O)C(F)(F)F)c2)cs1 [TCMDC-137441] | -3.219%
CCC(C)NS(=O)(=O)c1ccc2nc(Nc3ccc(C)c(Cl)c3)n([C@H](C)C(C)(C)C)c2c1 (stereo partly drawn) [TCMDC-136238] | 38.05%
CN(CCN)Cc1cccc(-c2cccc(-c3nc4ccc(C(F)(F)F)cc4[nH]3)c2)c1 [TCMDC-132818] | 68%
O=C(Nc1ccc(S(=O)(=O)N2CCOCC2)cc1)c1cc(-c2cc(Cl)ccc2O)n[nH]1 [TCMDC-125204] | -22.77%
CO/C(=C\C=C\c1cc2cc(Cl)c(Cl)cc2[nH]1)C(=O)NC1CCN(CCNc2ccccc2)CC1 [TCMDC-139535] | -22.32%
NC(=O)c1ccccc1OCC(=O)Nc1ccc(-c2cccc(-c3nc4ccc(C(F)(F)F)cc4[nH]3)c2)cc1 [TCMDC-132129] | 71.31%
Cc1cc(O)c2c(c1)OC(C)(C)C=C2C1=CCN(Cc2ccccc2)CC1 [TCMDC-131313] | -37.74%
Cc1cccc(-n2c(Nc3ccc(C)c(Cl)c3)nc3ccc(S(=O)(=O)NC(C)C(C)C)cc32)c1 (stereo not drawn) [TCMDC-136234] | -15.02%
CC(C)CN1C(=O)c2ccccc2C(C(=O)Nc2cccc(C#N)c2)C1c1cccs1 (stereo not drawn) [TCMDC-124758] | 44.13%
CCC(C)NS(=O)(=O)c1ccc2nc(Nc3ccc(C)cc3)n(C3CCCCC3C)c2c1 (stereo not drawn) [TCMDC-136231] | -48.39%
COCCN1CCC(CNCC(C)(C)c2nc(-c3ccc(Cl)c(O)c3)c(-c3ccncc3)[nH]2)CC1 [TCMDC-140898] | -79.12%
Cc1cc(Nc2ccnc(-c3ccc(Cl)cc3)n2)ccn1 [TCMDC-141398] | -5.017%
O=C(NCCCCN1CCC(c2ccc3c(c2O)CCCC3)CC1)c1ccc(-c2ccc(Cl)cc2)cc1 [TCMDC-138661] | 61.25%
CC(C)(C)c1ccc2nc(-c3ccc(C(=O)NC4CCN(Cc5ccccc5)CC4)s3)[nH]c2c1 [TCMDC-140514] | 58.98%
O=C(/C=C/c1ccc(F)cc1)NC1CCC(CCN2CCc3ccccc3CC2)CC1 (stereo not drawn) [TCMDC-139451] | -36.35%
N#Cc1cccc(Nc2nccc(NCC(O)c3ccc(C(F)(F)F)cc3)n2)c1 (stereo not drawn) [TCMDC-136590] | 5.433%
